This note sets out measurements from article PMC7862700, “An all-to-all approach to the identification of sequence-specific readers for epigenetic DNA modifications on cytosine”.

Common to all, as to assay: DAPPL (digital affinity profiling via proximity ligation, sequencing); 10 mM Tris-HCl pH 7.5, 50 mM NaCl, 1 mM DTT, 4% glycerol, room temperature, 30 min; GST-TFs on glutathione beads, 16-mer random dsDNA library, 0.1% formaldehyde crosslink after washing; high values mean tight binding
Common to all, as to settings: protein: recombinant; tags: N-terminal GST; dsDNA, one strand shown

In one assay the target is T1, FLI1 (Homo sapiens, UniProt Q01543 1-452).
T1 sequence: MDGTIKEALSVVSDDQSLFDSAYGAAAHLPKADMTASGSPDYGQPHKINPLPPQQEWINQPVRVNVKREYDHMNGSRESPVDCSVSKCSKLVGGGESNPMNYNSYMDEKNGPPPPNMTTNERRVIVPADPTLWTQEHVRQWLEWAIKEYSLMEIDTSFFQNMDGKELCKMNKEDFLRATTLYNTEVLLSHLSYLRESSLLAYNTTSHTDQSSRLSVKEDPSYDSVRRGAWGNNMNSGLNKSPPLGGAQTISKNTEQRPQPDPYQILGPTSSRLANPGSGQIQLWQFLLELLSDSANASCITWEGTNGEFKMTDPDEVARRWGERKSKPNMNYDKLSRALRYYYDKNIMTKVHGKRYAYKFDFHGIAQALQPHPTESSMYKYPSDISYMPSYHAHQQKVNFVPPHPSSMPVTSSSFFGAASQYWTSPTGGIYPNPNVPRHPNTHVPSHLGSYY
A digest of the protocol: (§1)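 After expression in yeast as GST fusions, human transcription factors were bound to glutathione beads, DNA-barcoded and mixed with a tag-only sample. The pools were incubated with 200 nmole of a 16-mer random double-stranded DNA library in Tris/NaCl/DTT/glycerol buffer (30 min, room temperature), washed and crosslinked with 0.1% formaldehyde. Proximity ligation with BsaI/T4 ligase ran for 1 h at 37 °C, before PCR amplification and sequencing on an Illumina NextSeq500. Binding signal is a hexamer's read frequency for a factor divided by its frequency for the tag-only sample.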

Another assay deals with T2, ELK1 (Homo sapiens, UniProt P19419 1-428).
T2 sequence: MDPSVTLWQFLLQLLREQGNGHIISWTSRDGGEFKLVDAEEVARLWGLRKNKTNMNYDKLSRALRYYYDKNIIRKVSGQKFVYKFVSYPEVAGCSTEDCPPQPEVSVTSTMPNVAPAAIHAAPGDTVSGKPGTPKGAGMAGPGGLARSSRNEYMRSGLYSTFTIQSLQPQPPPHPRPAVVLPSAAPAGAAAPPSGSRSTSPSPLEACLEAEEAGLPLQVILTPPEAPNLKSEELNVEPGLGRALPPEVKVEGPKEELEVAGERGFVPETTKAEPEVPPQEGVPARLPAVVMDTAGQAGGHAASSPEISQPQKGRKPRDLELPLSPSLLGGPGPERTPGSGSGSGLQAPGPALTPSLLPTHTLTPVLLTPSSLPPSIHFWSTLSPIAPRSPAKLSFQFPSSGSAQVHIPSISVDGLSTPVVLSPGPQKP
The essentials: as §1

Another assay concerns the target T3, GABPA (Homo sapiens, UniProt Q06546 1-454).
T3 sequence: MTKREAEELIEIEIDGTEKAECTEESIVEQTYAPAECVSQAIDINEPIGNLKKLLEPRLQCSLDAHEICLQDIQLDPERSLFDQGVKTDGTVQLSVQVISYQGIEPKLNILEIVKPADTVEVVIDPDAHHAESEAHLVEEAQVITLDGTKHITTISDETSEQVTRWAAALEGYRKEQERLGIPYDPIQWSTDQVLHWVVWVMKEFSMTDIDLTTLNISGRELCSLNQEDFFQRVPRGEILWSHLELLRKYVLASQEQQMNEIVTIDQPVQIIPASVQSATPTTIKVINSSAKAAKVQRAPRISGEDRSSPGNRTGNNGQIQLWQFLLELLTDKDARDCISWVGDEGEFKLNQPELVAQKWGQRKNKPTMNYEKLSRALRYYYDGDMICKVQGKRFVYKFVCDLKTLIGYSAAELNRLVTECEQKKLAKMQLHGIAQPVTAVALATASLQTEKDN
A digest of the protocol: as §1

For a further assay, the target named is T4, ERG (Homo sapiens, UniProt P11308 1-479).
T4 sequence: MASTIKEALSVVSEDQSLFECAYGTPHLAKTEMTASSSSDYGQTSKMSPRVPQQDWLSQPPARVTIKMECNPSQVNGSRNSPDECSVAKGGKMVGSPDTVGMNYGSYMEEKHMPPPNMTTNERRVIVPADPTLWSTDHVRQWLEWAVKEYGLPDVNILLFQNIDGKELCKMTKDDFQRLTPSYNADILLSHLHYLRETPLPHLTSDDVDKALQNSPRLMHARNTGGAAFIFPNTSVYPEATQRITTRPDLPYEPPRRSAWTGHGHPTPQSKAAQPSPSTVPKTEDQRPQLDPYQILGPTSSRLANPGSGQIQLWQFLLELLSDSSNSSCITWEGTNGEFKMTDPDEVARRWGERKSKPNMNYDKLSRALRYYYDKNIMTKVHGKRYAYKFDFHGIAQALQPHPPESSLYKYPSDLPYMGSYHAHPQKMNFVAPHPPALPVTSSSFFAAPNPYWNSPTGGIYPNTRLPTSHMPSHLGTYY
The essentials: as §1

For a further assay, the target named is ELF1 (Homo sapiens, UniProt P32519 1-619). The essentials: as §1
ELF1, sequence (P32519 whole entry): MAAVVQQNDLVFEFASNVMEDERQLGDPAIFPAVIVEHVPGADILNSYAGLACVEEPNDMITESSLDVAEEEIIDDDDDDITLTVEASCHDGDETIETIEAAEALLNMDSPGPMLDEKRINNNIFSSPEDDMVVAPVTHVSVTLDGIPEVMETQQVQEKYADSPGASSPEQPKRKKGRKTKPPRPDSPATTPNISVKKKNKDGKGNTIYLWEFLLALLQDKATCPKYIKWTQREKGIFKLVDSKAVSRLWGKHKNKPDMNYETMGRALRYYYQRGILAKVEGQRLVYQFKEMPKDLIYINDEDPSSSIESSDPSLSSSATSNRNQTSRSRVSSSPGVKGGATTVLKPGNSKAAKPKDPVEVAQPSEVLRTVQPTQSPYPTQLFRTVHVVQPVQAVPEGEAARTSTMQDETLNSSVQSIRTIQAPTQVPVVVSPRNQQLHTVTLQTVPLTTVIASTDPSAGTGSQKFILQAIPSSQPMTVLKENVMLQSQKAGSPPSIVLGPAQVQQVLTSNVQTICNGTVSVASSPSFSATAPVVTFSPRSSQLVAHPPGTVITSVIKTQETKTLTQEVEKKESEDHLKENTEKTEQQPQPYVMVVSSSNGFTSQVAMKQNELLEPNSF
The next assay addresses T5, EHF (Homo sapiens, UniProt Q9NZC4 1-300).
T5 sequence: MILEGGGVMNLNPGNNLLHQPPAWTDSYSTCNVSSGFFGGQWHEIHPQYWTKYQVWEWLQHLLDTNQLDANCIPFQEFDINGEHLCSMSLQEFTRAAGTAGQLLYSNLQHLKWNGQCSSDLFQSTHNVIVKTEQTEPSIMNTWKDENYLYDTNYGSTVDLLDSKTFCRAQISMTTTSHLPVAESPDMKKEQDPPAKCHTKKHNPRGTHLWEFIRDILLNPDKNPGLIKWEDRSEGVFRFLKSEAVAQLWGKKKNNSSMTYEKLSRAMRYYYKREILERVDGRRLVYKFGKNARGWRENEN
The essentials:
as §1

Another assay concerns the target SPI1 (Homo sapiens, UniProt P17947 1-270). The essentials:
as §1

The next assay concerns the target SPIB (Homo sapiens, UniProt Q01892 1-262). The essentials: as §1
Another assay deals with T6, ELK3 (Homo sapiens, UniProt P41970 1-407).
T6 sequence: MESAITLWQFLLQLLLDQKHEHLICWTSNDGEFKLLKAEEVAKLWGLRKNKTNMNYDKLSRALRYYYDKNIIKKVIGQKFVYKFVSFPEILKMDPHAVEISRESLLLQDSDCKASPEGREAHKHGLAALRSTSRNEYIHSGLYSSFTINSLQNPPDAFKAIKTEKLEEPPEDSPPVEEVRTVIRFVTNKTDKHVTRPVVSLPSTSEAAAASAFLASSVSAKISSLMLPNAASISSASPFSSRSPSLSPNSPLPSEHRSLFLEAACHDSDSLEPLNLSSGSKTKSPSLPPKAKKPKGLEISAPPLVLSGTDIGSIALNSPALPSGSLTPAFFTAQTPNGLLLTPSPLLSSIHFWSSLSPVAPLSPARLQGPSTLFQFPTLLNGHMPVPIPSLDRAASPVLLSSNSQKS
The essentials:
as §1

SPIB, sequence (Q01892 whole entry): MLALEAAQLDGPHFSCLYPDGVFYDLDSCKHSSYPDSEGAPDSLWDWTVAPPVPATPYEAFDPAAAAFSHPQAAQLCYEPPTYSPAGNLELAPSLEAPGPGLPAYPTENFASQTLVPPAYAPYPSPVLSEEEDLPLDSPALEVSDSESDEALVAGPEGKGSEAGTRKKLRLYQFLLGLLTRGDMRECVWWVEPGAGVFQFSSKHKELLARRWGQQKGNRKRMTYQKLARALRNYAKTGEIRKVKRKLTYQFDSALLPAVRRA

Take ATACGA: the binding signal with FLI1 is 1.09 fold enrichment (6-mer frequency, TF over GST control); with ELK1, 1.12 fold enrichment (6-mer frequency, TF over GST control); with GABPA, 1.1 fold enrichment (6-mer frequency, TF over GST control); in the assay with ERG, 1.14 fold enrichment (6-mer frequency, TF over GST control); in the assay with ELF1, 1.14 fold enrichment (6-mer frequency, TF over GST control); in the assay with EHF, 1.12 fold enrichment (6-mer frequency, TF over GST control). The binding signal is 1.08 fold enrichment (6-mer frequency, TF over GST control) with SPI1; 1.09 fold enrichment (6-mer frequency, TF over GST control) with SPIB; 1.23 fold enrichment (6-mer frequency, TF over GST control) with ELK3.

Take AATGCG: the binding signal is 1.24 fold enrichment (6-mer frequency, TF over GST control) with FLI1; 1.27 fold enrichment (6-mer frequency, TF over GST control) with ELK1; 1.27 fold enrichment (6-mer frequency, TF over GST control) with GABPA; 1.23 fold enrichment (6-mer frequency, TF over GST control) with ERG; 1.21 fold enrichment (6-mer frequency, TF over GST control) with ELF1; 1.32 fold enrichment (6-mer frequency, TF over GST control) with EHF. The binding signal was 1.58 fold enrichment (6-mer frequency, TF over GST control) in the assay with SPI1; 1.31 fold enrichment (6-mer frequency, TF over GST control) with SPIB; 1.29 fold enrichment (6-mer frequency, TF over GST control) in the assay with ELK3.

In the case of TATGAA, the binding signal with FLI1 was 1.18 fold enrichment (6-mer frequency, TF over GST control); with ELK1, 1.17 fold enrichment (6-mer frequency, TF over GST control); with GABPA, 1.21 fold enrichment (6-mer frequency, TF over GST control); with ERG, 1.14 fold enrichment (6-mer frequency, TF over GST control); in the assay with ELF1, 1.18 fold enrichment (6-mer frequency, TF over GST control); with EHF it was 1.12 fold enrichment (6-mer frequency, TF over GST control). Further, the binding signal was 1.19 fold enrichment (6-mer frequency, TF over GST control) with SPI1; 1.17 fold enrichment (6-mer frequency, TF over GST control) with SPIB; 1.16 fold enrichment (6-mer frequency, TF over GST control) with ELK3.

As to GAACCT, the binding signal in the assay with FLI1 was 1.09 fold enrichment (6-mer frequency, TF over GST control); with ELK1 it was 1.27 fold enrichment (6-mer frequency, TF over GST control); with GABPA, 1.06 fold enrichment (6-mer frequency, TF over GST control); with ERG, 1.09 fold enrichment (6-mer frequency, TF over GST control); with ELF1, 1.13 fold enrichment (6-mer frequency, TF over GST control); in the assay with EHF, 1.15 fold enrichment (6-mer frequency, TF over GST control). The binding signal with SPI1 is 1.11 fold enrichment (6-mer frequency, TF over GST control); with SPIB it was 1.14 fold enrichment (6-mer frequency, TF over GST control); in the assay with ELK3, 1.18 fold enrichment (6-mer frequency, TF over GST control).

As for TCCTAC, the binding signal was 1.48 fold enrichment (6-mer frequency, TF over GST control) in the assay with FLI1; 1.46 fold enrichment (6-mer frequency, TF over GST control) with ELK1; 1.43 fold enrichment (6-mer frequency, TF over GST control) with GABPA; 1.42 fold enrichment (6-mer frequency, TF over GST control) with ERG; 1.31 fold enrichment (6-mer frequency, TF over GST control) with ELF1; 1.45 fold enrichment (6-mer frequency, TF over GST control) in the assay with EHF. Further, the binding signal with SPI1 was 1.52 fold enrichment (6-mer frequency, TF over GST control); with SPIB, 1.65 fold enrichment (6-mer frequency, TF over GST control); with ELK3, 1.56 fold enrichment (6-mer frequency, TF over GST control).

GCTCTA: the binding signal is 1.17 fold enrichment (6-mer frequency, TF over GST control) with FLI1; 1.09 fold enrichment (6-mer frequency, TF over GST control) with ELK1; 1.11 fold enrichment (6-mer frequency, TF over GST control) with GABPA; 1.24 fold enrichment (6-mer frequency, TF over GST control) with ERG; 1.13 fold enrichment (6-mer frequency, TF over GST control) with ELF1; 1.23 fold enrichment (6-mer frequency, TF over GST control) with EHF. Besides, the binding signal was 1.04 fold enrichment (6-mer frequency, TF over GST control) with SPI1; 1.09 fold enrichment (6-mer frequency, TF over GST control) in the assay with SPIB; 1.09 fold enrichment (6-mer frequency, TF over GST control) with ELK3.

On to CTCCCC, for which the binding signal was 1.44 fold enrichment (6-mer frequency, TF over GST control) in the assay with FLI1; 1.31 fold enrichment (6-mer frequency, TF over GST control) in the assay with ELK1; 1.41 fold enrichment (6-mer frequency, TF over GST control) with GABPA; 1.45 fold enrichment (6-mer frequency, TF over GST control) with ERG; 1.45 fold enrichment (6-mer frequency, TF over GST control) with ELF1; 1.56 fold enrichment (6-mer frequency, TF over GST control) with EHF. Besides, the binding signal with SPI1 is 1.3 fold enrichment (6-mer frequency, TF over GST control); with SPIB it was 1.38 fold enrichment (6-mer frequency, TF over GST control); with ELK3, 1.4 fold enrichment (6-mer frequency, TF over GST control).

On to CCTACT, for which the binding signal was 1.73 fold enrichment (6-mer frequency, TF over GST control) in the assay with FLI1; 1.61 fold enrichment (6-mer frequency, TF over GST control) with ELK1; 1.53 fold enrichment (6-mer frequency, TF over GST control) with GABPA; 1.54 fold enrichment (6-mer frequency, TF over GST control) in the assay with ERG; 1.73 fold enrichment (6-mer frequency, TF over GST control) in the assay with ELF1; 1.69 fold enrichment (6-mer frequency, TF over GST control) in the assay with EHF. Also, the binding signal with SPI1 was 1.77 fold enrichment (6-mer frequency, TF over GST control); with SPIB, 1.76 fold enrichment (6-mer frequency, TF over GST control); in the assay with ELK3, 1.55 fold enrichment (6-mer frequency, TF over GST control).
